Assay results: PubChem BioAssay AID686971 (National Center for Advancing Translational Sciences (NCATS), 2013)
Among all 360,000 compounds or so, about 7,500 (2.1%) were called active. Inconclusive results (about 8%) are left out. The sample as a whole holds a higher share of actives than the screen did. A number with no mark means an inactive call. The call rests on the fitted dose curve; in most records, active means well fitted cell-killing curve with a large enough effect; inconclusive means small, poorly fitted or top-dose-only effect, or effect the other way, or another doubt; inactive means no such curve, though single readings can be large or run the other way.

Assay: qHTS for induction of synthetic lethality in tumor cells producing 2HG: qHTS for the HT-1080-IDH1KD cell line
Details: HT-1080 IDH1 knockdown viability, ATP luminescence, 48 h; series mostly up to 46.1 µM; activity, negative = toxicity: at the top concentration
Source text: Unbiased genomic sequencing for 22 glioma genomes found recurrent mutation of IDH1 on chromosome 2q33, a gene encoding the cytosolic isoform of IIDH1 associated with the tri-carboxylic acid cycle (TCA) that catalyzes the oxidative decarboxylation of isocitrate, yielding alpha-ketoglutarate and CO2 via NADP+ to NADPH conversion. Subsequent studies confirmed the recurrent IDH mutations in up to 70% of secondary gliomas and in 10% of AML cases. In addition, the somatic mutation of cancer-associated IDH1 is a point mutation resulting in various amino-acid substituents at Arginine132 (IDH1 R132), a key residue found in the enzyme's active site that when mutated, results in the loss-of-function in metabolizing isocitrate but confers a gain-of-function to produce the oncometabolite 2-hydroxyglutarate (2HG). This in effect defines IDH1 as an oncogene and provides an extraordinary opportunity to discover chemical probes against mutant IDH1 that may translate into much needed new therapies for glioma and AML patients.
This assay aims to perform a synthetic-lethal screen for chemical probes specific for 2HG-producing tumor cells using matched paired cell lines (1) HT-1080-NT fibrosarcoma cell line that overproduces 2HG and (2) HT-1080-IDH1KD cell line which has IDH1 expression knocked-down. Desirable compounds are toxic to the NT fibrosarcoma cell line but not to the IDH1KD cell line. The data in this AID corresponds to the results of the qHTS against the HT-1080 IDH1KD cell line.
[1] Dang L, Jin S, Su SM. IDH mutations in glioma and acute myeloid leukemia. Trends of Mol Med. 2010; 16(9): 387-97.
[2] Dang L et al. Cancer-associated IDH1 mutations produce 2-hydroxyglutarate. Nature. 2010; 465(7300):966.
Molecular Libraries Probe Production Centers Network [MLPCN]
NIH Chemical Genomics Center [NCGC]
Assay Submitter (PI): Lenny Dang Ph.D., Agios Pharmaceuticals
Suspensions of trypsinized HT-1080-IDH1KD cells were dispensed into white, tissue culture-treated, solid 1536-well plates at 5uL/well (750 cells/well final concentration) in RPMI medium supplemented with 5% FBS. Plates were incubated at 37 degrees C for 2 hours, after which 23 nL of compounds or DMSO were delivered to each well using a pin tool. Plates were then incubated at 37 degrees C for an additional 48 hours. CellTiter-Glo viability reagent (Promega) was dispensed into wells (2.5uL/well) and incubated at room temperature for 10 minutes. The plates were measured on a PerkinElmer ViewLux plate reader for luminescent signal (clear filter, 1 sec exp.). DMSO-treated control wells and media-only (no cells) control wells were used to normalize %Activity of identified toxic compounds; DMSO-treated wells corresponded to 0%Activity (100% viability), while media-only controls were used to normalize 100%Activity (0% viability). To minimize variability between cell lines, both HT-1080-NT and HT-1080-IDH1KD lines were dispensed and treated with identical compound series in single batches.
Concentration-response curves were fitted to the signals arising from the resulting luminescence. The concentration-effect curves were then classified based on curve quality (r2), response magnitude and degree of measured activity, and compounds were subsequently categorized based on their curve class.
Potency means the concentration at half of the fitted maximal effect.

Compared with `CC(=O)C[C@@H]1OC[C@H](CO)N1S(=O)(=O)c1ccc(C)cc1`, `CCc1ccc([C@@H]2CC(=O)[C@@H]3CN(S(=O)(=O)c4ccc(C)cc4)[C@H](c4ccc(Cl)cc4)C[C@@H]3N2S(=O)(=O)c2ccc(C)cc2)cc1` is higher in “activity, negative = toxicity” value: 22.6% for the first, 23.1% for the second.

Compared with `Cn1ncc([N+](=O)[O-])c1C(=O)Nc1cc(Cl)ccc1Cl`, `CC1(c2ccccc2)NC(=O)N(CC(=O)Nc2cc(Cl)ccc2N2CCOCC2)C1=O` (configuration not stated) is higher in “activity, negative = toxicity” value: -2.97% for the first, -1.21% for the second.

Going from `CCCC/C=C/c1cccc2nncn12` to `CN(C)CCCOc1ccc(-c2ccc3nccn3c2)cn1`, the “activity, negative = toxicity” value rises from 0.514% to 2.09%.

First: CN(C)C(CNC(=O)c1cc(Br)c(Br)s1)c1ccco1 (configuration not stated)
Second: Cc1c(C(=O)NCc2ccc(C#N)cc2)sc(=O)n1Cc1ccc(C(=O)N(C)C)cc1
The “activity, negative = toxicity” value of the first is higher: -0.0129% for the first, -10.5% for the second.

Going from `CC1CCN(C(=O)CSc2nnc(-c3ccco3)n2N)CC1` to `COc1cccc(CN2CCC(C(=O)NC(c3ccc4c(c3)OCO4)c3ccccn3)CC2)c1` (configuration not stated), the “activity, negative = toxicity” value falls from 9.04% to -8.81%.

Going from `O=C(CCCOc1ccc(Cl)cc1Cl)NNC(=O)C1CCC1` to `O=C(CCC(=O)OCc1ccc(Cl)cc1)Nc1ccccc1`, the “activity, negative = toxicity” value rises from -11.3% to 0.564%.

Going from `O=C1NC(Cc2ccccc2)c2nc3ccc(Br)cc3c(=O)n2-c2cc3ccccc3cc21` (configuration not stated) to `O=C(O)CC1=C(Nc2ccccc2)C(=O)N(c2ccccc2)C1c1ccc(Cl)cc1` (configuration not stated), the “activity, negative = toxicity” value rises from -9.22% to 0.642%.

Going from `COc1ccc(CN2C(=O)C(CC(=O)NC3CCCCC3)CC(C(=O)N3CCOCC3)=C2C)cc1` (configuration not stated) to `COC(=O)c1ccc2nc(C3CCCCC3)c(Cc3cccc(F)c3)n2c1`, the “activity, negative = toxicity” value falls from -3.06% to -10.3%.

Going from `CCC(=O)NCc1cc(-c2nn(C)c(=O)c3ccccc23)ccc1OC` to `COc1ccc(-c2nn(-c3ccccc3)cc2C(=O)Nc2nccs2)cc1OC`, the “activity, negative = toxicity” value falls from -4.19% to -22.5%.

Going from `COC(=O)c1ccc2nc(-c3cccc(Br)c3)c(Cc3ccc(OC)cc3C)n2c1` to `COC(=O)c1ccc2nc(-c3cccc(Br)c3)c(Cc3ccccc3C(F)(F)F)n2c1`, the “activity, negative = toxicity” value rises from -8.37% to 7.64%.

Going from `COc1ccccc1CCNS(=O)(=O)c1cn(C)nc1C` to `COc1ccccc1Cc1c(-c2ccc(Cl)cc2)nc2ccc(Cl)cn12`, the “activity, negative = toxicity” value falls from -0.537% to -22.2%.

Going from `COc1cccc(-c2cnc(C(O)c3ccccc3OC)[nH]2)c1` (configuration not stated) to `COc1cccc(-c2cc(NC(C)=O)c3ncc(-c4cccc(C(C)=O)c4)n3c2)c1`, the “activity, negative = toxicity” value falls from 21% to -20.1%.

Going from `CCCOc1ccc(F)cc1-c1cc(C(=O)NCc2ccc(F)cc2)[nH]n1` to `O=C(NCCCN1CCOCC1)c1cn(-c2ccccc2)nc1-c1ccc(F)cc1`, the “activity, negative = toxicity” value rises from -15.1% to 2.98%.

Going from `O=C(COc1ccc(S(=O)(=O)N2CCCC2)cc1[N+](=O)[O-])N1CCCCC1` to `COc1ccc(-c2nn(-c3ccccc3)cc2/C=C\C(=O)N2CCOCC2)cc1[N+](=O)[O-]`, the “activity, negative = toxicity” value falls from 2.99% to 2.09%.

Compared with `CCCCCCCCN1C(=O)[C@H](CC(=O)NCC23CC4CC(CC(C4)C2)C3)C[C@@]2(C(=O)OC)CCCCC=C12`, `CCCNC(=O)c1cc(C2CCCCN2C(=O)OC)on1` (configuration not stated) is higher in “activity, negative = toxicity” value: 4.09% for the first, 19.5% for the second.

First: C[C@@H]1CN([C@@H](C)CO)C(=O)c2c(c3ccccc3n2C)-c2ccccc2CO[C@H]1CN(C)C(=O)C1CC1
Second: CCC(C)C(=O)Nc1ccccc1N1CCN(c2ccc(F)cc2)CC1 (configuration not stated)
The “activity, negative = toxicity” value of the first is higher: 4.26% for the first, -20.9% for the second.

Compared with `CN1CCN(C(=O)c2ccc(NC(=O)c3ccc(Br)o3)cc2)CC1`, `N#C/C=C(/c1ccc(F)cc1)N1CCOCC1` is higher in “activity, negative = toxicity” value: 1.04% for the first, 13% for the second.

Going from `Cc1ccccc1NC(=O)CSc1nc2ccc(Nc3nc(N4CCOCC4)nc(N4CCOCC4)n3)cc2s1` to `c1ccc2c(c1)nnn2-c1ccncc1`, the “activity, negative = toxicity” value falls from -4.33% to -7.3%.

For `C=CCC[C@H](CCCCC)OC(=O)/C=C/[C@H](O)[C@@H](O)C[C@@H](O)CC=C`, the “activity, negative = toxicity” value was -19.9%.

With `O=C(NC(c1ccc(-c2ccccc2)cc1)c1cnccn1)C1CCN(CCOc2ccc(Cl)cc2Cl)CC1` (configuration not stated) the Potency was 14.6 µM (active).
With `CCCCCc1c(-c2ccc(OC)c(OC)c2)ncn1CCc1ccccc1OC` the Potency was 10.3 µM (active).
For `CCCCCc1c(-c2cccc(Br)c2)ncn1CCc1ccccc1OC`, the Potency was 18.4 µM (active).
With `CCCCc1c(-c2ccc(Br)cc2)ncn1CCc1ccccc1OC` the Potency was 7.31 µM (active).
For `O=C(CSc1nc(Nc2ccccc2)nc(N2CCOCC2)n1)Nc1cc(Cl)ccc1O`, the Potency was 18.4 µM (active).
With `O=C1C=C(c2ccc(Cl)cc2)C(=O)N1Nc1ccccc1` the Potency was 18.4 µM (active).
For `O=C(/C=C/c1cn(-c2ccccc2)nc1-c1ccc2c(c1)OCCO2)NCCCN1CCOCC1`, the Potency was 20.6 µM (active).
For `CN(C)CCNC(=O)c1cccc(-c2cnc3c(NC=O)cc(-c4cccc(C(F)(F)F)c4)cn23)c1`, the Potency was 18.4 µM (active).
In the case of `CC(=O)Nc1cc(-c2ccc(N3CCN(C)CC3)cc2)cn2c(-c3ccc(F)cc3)cnc12`, the Potency was 23.1 µM (active).
With `O=CNc1cc(-c2ccc(C(=O)N3CCOCC3)cc2)cn2c(-c3ccc(F)cc3)cnc12` the Potency was 13 µM (active).
